# TIM10 inh – growth inhibitors of TIM10 yeast strain; S. cerevisiae TIM10 strain growth, BacTiter-Glo luminescence, 24 h; AID 463195; inhibition, % at 10 µM; 330,000 compounds, 1.4% hits;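 active = inhibition of 40% or more at the single tested concentration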;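 also: wild-type TIM10 isogenic control strain grown at permissive 25 °C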
# tim10-1 inh – growth inhibitors of tim10-1 mutant yeast; S. cerevisiae tim10-1 ts strain growth, BacTiter-Glo, 24 h; inhibition, % at 20 µM; 330,000 compounds, 2.2% hits; AID 463190;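 active = inhibition of at least 40%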;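 also: mutant grown at 25 °C; 0% = DMSO wells with yeast and 100% = wells holding no yeast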
# V-ATPase pH – yeast V-ATPase proton transport regulation by pHLuorin; response, % at 10 µM; 350,000 compounds, 0.37% hits; S. cerevisiae, pHLuorin cytosolic pH fluorescence; AID 504577; in the data active = response mostly above about 7.3%, no sharp cut-off; inactive = mostly below about 5.4%; also: actives read high
# NALP1 inh – NALP1 inhibition; S. cerevisiae NALP1/ASC/caspase-1 growth, X-gal OD620, 72 h; inhibition, % at 10 µM; 280,000 compounds, 0.61% hits; AID 2071; in the data active = inhibition mostly above about 24%, no sharp cut-off; inactive = mostly below about 32%
# tim23-1 inh – growth inhibitors of tim23-1 mutant yeast; S. cerevisiae tim23-1 growth, BacTiter-Glo luminescence, 24 h; inhibition, % at 20 µM; 330,000 compounds, 1.3% hits; AID 463212;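 active = growth inhibition of the mutant yeast at or above 50%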;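 also: temperature-sensitive mutant grown at 25 °C; plate controls were DMSO-treated mutant yeast for no effect and medium wells lacking yeast for full effect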
# NLRP3 yeast inh – NALP3 inhibition in yeast; Yeast reconstituted NLRP3/ASC/caspase-1, beta-gal luminescence, 24 h; inhibition, % at 10 µM; 330,000 compounds, 0.39% hits;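 active = inhibition of 50% or more; inactive = inhibition below 50%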;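 also: plate controls were induced DMSO wells for no effect and uninduced yeast grown without galactose for full effect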
# tim10-1 confirm – confirmation of tim10-1 mutant yeast growth inhibitors; AID 463213; 7,400 compounds, 56% hits; shares compounds with tim10-1 inh; S. cerevisiae tim10-1 ts strain growth, BacTiter-Glo, 24 h; inhibition, % at 20 µM;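 active = inhibition of yeast growth at or above a set limit in either of two repeat tests at 20 µM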;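 also: tim10-1 mutant grown at permissive 25 °C to find synthetic lethal compounds; 0% = DMSO yeast wells and 100% = medium wells without yeast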
# TIM10 conf – confirmation of TIM10 yeast growth inhibitors. 4,600 compounds, 63% hits. AID 463215. shares compounds with TIM10 inh. inhibition, % at 10 µM. S. cerevisiae tim10 strain growth, BacTiter-Glo luminescence, 24 h;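 active = inhibition of yeast growth at or above a set limit in either of two replicates at 10 µM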;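 also: this counterscreen used the strain with wild-type TIM10; 0% = yeast with DMSO and 100% = medium wells lacking yeast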
# tim23-1 conf – confirmation of tim23-1 mutant yeast growth inhibitors. shares compounds with tim23-1 inh. S. cerevisiae tim23-1 growth, BacTiter-Glo luminescence, 24 h. inhibition, % at 20 µM. 4,400 compounds, 83% hits. AID 463218;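 active = inhibition above about 39% in either of two replicate wells at 20 µM, limit read from the data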;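 also: temperature-sensitive tim23-1 mutant grown at 25 °C; 0% = DMSO wells with yeast and 100% = medium wells without yeast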
# * hit, by the source's call; nt = no result given. This is a sample that favours compounds with a hit; in the whole collection about 4.2% have one here.
SMILES,TIM10 inh,tim10-1 inh,V-ATPase pH,NALP1 inh,tim23-1 inh,NLRP3 yeast inh,tim10-1 confirm,TIM10 conf,tim23-1 conf
CCCCC1C(=O)NC(=S)N(C)C1=O (stereo not drawn),nt,nt,3,nt,nt,nt,nt,nt,nt
Cc1cc([N+](=O)[O-])c2ccccc2[n+]1[O-],87*,68*,-14,nt,79*,40,61*,87*,64*
Brc1ccc2[nH]cc(C=NN3CCCCCC3)c2c1,nt,nt,1,nt,nt,nt,nt,nt,nt
O=C1Nc2ccccc2C1Cc1nc2ccccc2c(=O)n1-c1ccccc1 (stereo not drawn),0,10,0,nt,23,-6,nt,nt,nt
CCCCNC(=O)c1c(N)n(CCCOC)c2nc3ccccc3nc12,27,22,1,12,42,13,nt,nt,nt
COc1ccc(OC)c(N2C(=O)NC(=O)/C(=C/c3ccc([N+](=O)[O-])s3)C2=O)c1,89*,72*,125*,22,32,11,70*,35*,nt
Cc1ccc(C2=NC(C)(C)N3C2C3c2ccc([N+](=O)[O-])cc2)cc1 (stereo not drawn),21,5,-3,25,11,18,nt,nt,nt
COc1ccc(OC(=O)N(C)C[C@H]2OCc3cnnn3CCCC(=O)N([C@H](C)CO)C[C@H]2C)cc1,nt,nt,-3,nt,nt,nt,nt,nt,nt
Cc1ccc(Cn2nc(C)c(C=O)c2Cl)cc1,9,8,-1,9,20,25,nt,nt,nt
COCCNC(=O)c1c(N)n(CCC(C)C)c2nc3ccccc3nc12,42*,48*,1,1,44,4,26,19,nt
C[C@@H]1C(=O)O[C@@H]2[C@H](O)C34[C@@H]5OC(=O)C3(O[C@H]3OC(=O)[C@H](O)C34[C@H](C(C)(C)C)[C@H]5O)[C@@]12O (stereo partly drawn),-1,-18,3,15,0,12,nt,nt,nt
C=C1C(=O)O[C@H]2C[C@@H](C)[C@@H]3C=CC(=O)[C@@]3(C)C[C@H]12,46*,48*,nt,-6,42,4,47*,51*,nt
CN1C(=O)C(Cc2nc3ccccc3c(=O)n2-c2ccccc2)c2ccccc21 (stereo not drawn),52*,43*,4,6,36,-10,37*,39*,nt
O=C1/C(=C\c2ccncc2)N2CCC1CC2,-9,-1,-3,14,17,25,nt,nt,nt
O=C1C(=O)c2cccc3cccc1c23,11,-13,0,-14,15,-23,nt,nt,nt
O=C1/C(=C\c2ccc(Cl)c(Cl)c2)N2CCC1CC2,11,42*,2,24,52*,18,23,nt,35
O=C1C(=O)c2ccccc2-c2ccccc21,92*,85*,-2,-19,77*,28,85*,98*,77*
CC(C)=CCc1c(O)cc2c(c1O)C(=O)CC(c1ccc(O)cc1)O2 (stereo not drawn),46*,54*,0,18,60*,5,35*,57*,59*
C=C1C(=O)OC2CC(C)C3C=CC(=O)C3(C)C(O)C12 (stereo not drawn),nt,nt,3,nt,nt,nt,nt,nt,nt
CNc1ccc2oc(C[C@H]3O[C@@]4(CC[C@H]3C)O[C@H]([C@H](C)C(=O)c3ccc[nH]3)[C@H](C)C[C@H]4C)nc2c1C(=O)O,-20,56*,-2,-3,54*,22,29,nt,37
CC(=O)c1cccc(NC(=O)N2C[C@H]3C[C@@H](C2)c2cccc(=O)n2C3)c1,-5,5,0,-1,12,14,nt,nt,nt
COC(=O)C(O)(c1ccc(NC(=S)NC(=O)c2ccccc2)cc1)C(F)(F)F (stereo not drawn),46*,41*,-3,-9,48,3,27,33*,nt
Cc1ccc2cc(C=C(C#N)C#N)c(Cl)nc2c1,46*,48*,8,22,80*,14,31*,-8,76*

# Bioassay records deposited in PubChem by several laboratories.
